Source: ChEMBL document CHEMBL4513216, “Probing the Open Global Health Chemical Diversity Library for Multistage-Active Starting Points for Next-Generation Antimalarials” (ACS Infect Dis, 2020)
The campaign covered roughly 68,000 compounds. About 2,700 (4%) showed an effect of 50% or more. The sample holds strong results, similar compounds and a random draw of the others, so the mix is not that of the screen.

Each compound was assayed on Plasmodium berghei (assay: Screen against P. berghei liver stage (PbLuc), transformed with Luciferase, at 2uM). Conditions: tested at 2 uM.
Assay type: functional, HepG2

Compared with CCC1CN(Cc2nc(C(C)C)no2)CCC(=O)N1Cc1ccccc1 (configuration not stated), CCN(CC)C(=O)c1nc2c(s1)CCN(Cc1cccc(OC)c1)CC2 is lower in INHIBITION: 8.14% for the first, 1.08% for the second.

Going from O=C(C1=CCCC1)N1C[C@H](OCc2cccnc2)[C@H]2OCCC[C@H]21 to O=C(COCc1ccccc1)N1CCCC(n2cncn2)C1 (configuration not stated), the INHIBITION falls from 31.46% to 24.15%.

First: CCCS(=O)(=O)N1CCC2(CC1)CC(=O)N(Cc1cc(F)cc(F)c1)C2
Second: c1cnn(Cc2ccc(CN3CCC4(CCCNC4)C3)cc2)c1 (configuration not stated)
The INHIBITION of the first is higher: 8.76% for the first, 0.49% for the second.

Going from C=c1occc1=C1NC(c2cccc(CN3CCOCC3)c2)=NO1 to Cn1c2ccccc2c2ncn(CCN3CCOCC3)c(=O)c21, the INHIBITION rises from 1.42% to 61.75%.

First: CCC(C)c1noc(C2CCN(C(=O)c3cccs3)CC2)n1 (configuration not stated)
Second: CCc1nc(NC2CCCN(C(=O)c3cccs3)C2)c2cnn(C)c2n1 (configuration not stated)
The INHIBITION of the first is lower: -50.86% for the first, -33.35% for the second.

Compared with c1ccc(Cn2cccn2)c(CN2CCC3(CCCNC3)C2)c1 (configuration not stated), c1cnn(Cc2ccc(CN3CCC4(CCNCC4)C3)cc2)c1 is higher in INHIBITION: 31.9% for the first, 56.79% for the second.

Compared with COC[C@]1(O)CCN(Cc2ccc(N(C)C)nc2)CC1(C)C, CCN(CC)C1(Cc2cc(-c3cccc(O)c3)on2)COC1 is lower in INHIBITION: 32.21% for the first, 10.08% for the second.

First: Cc1cc(CN2CC[C@H]3C[C@H](C(=O)N4CCC(C)CC4)O[C@H]3C2)no1
Second: Cn1ccnc1CN1CCCN(C(=O)COC2CCCC2)CC1
The INHIBITION of the first is higher: 34.88% for the first, 28.18% for the second.

First: CCn1ccnc1CN1CCCN(C(=O)COC2CCCC2)CC1
Second: CCn1ccnc1CN1CCCN(C(=O)COC2CCCCC2)CC1
The INHIBITION of the first is higher: 57.81% for the first, -2.87% for the second.

First: Cn1ccc(NC(=O)CN2C[C@@H]3CC[C@H]2CN(S(C)(=O)=O)C3)n1
Second: CS(=O)(=O)N1Cc2nccn2CC(Cn2ncccc2=O)C1 (configuration not stated)
The INHIBITION of the first is higher: 48.21% for the first, -9.42% for the second.

First: CN(Cc1nc2ccccc2o1)C1CCCN(c2cccnn2)C1 (configuration not stated)
Second: O=C(NC1CCCN(c2ccccc2Cl)C1)c1ccc(=O)[nH]n1 (configuration not stated)
The INHIBITION of the first is lower: -16.72% for the first, 42.88% for the second.

Going from Cc1cc(C)n(C2CCCN(C(=O)c3cccc4[nH]ncc34)C2)n1 (configuration not stated) to Cc1cc(C)n(C2CCCN(C(=O)c3ccn(C)c(=O)c3)C2)n1 (configuration not stated), the INHIBITION falls from -15.33% to -42.24%.

First: Cc1nccn1-c1ccc(C(C)NCc2cccn2C)cc1 (configuration not stated)
Second: Cc1ccc(C(C)NCc2cn(CCC(N)=O)c3ccccc23)cc1C (configuration not stated)
The INHIBITION of the first is lower: -28.15% for the first, 61.63% for the second.

First: Cn1c2ccc(F)cc2c2ncn(CCN3CCOCC3)c(=O)c21
Second: Cn1c2ccccc2c2ncn(CCCN3CCOCC3)c(=O)c21
The INHIBITION of the first is lower: -2.5% for the first, 23.65% for the second.

First: CN1CCCN(C[C@@H]2CN(c3nc(C(N)=O)cs3)C[C@@H]2CO)CC1
Second: COCCN1CCO[C@H]2CN(C(=O)c3cccs3)C[C@H]21
The INHIBITION of the first is higher: 19.56% for the first, 13.26% for the second.

First: COCCNc1c(-c2ccc(C)cc2)c(=O)c1=O
Second: COCCNc1nc2c(c(NCc3ccncc3)n1)CCNCC2
The INHIBITION of the first is lower: -21.29% for the first, -21.16% for the second.

Compared with O=c1cccnn1CC1CN(Cc2ccsc2)Cc2nccn2C1 (configuration not stated), O=c1cccnn1CC1CN(CC2CCCC2)Cc2nccn2C1 (configuration not stated) is higher in INHIBITION: -0.51% for the first, 52.83% for the second.

First: NC(=O)CCn1cc(CNCCCc2ccccc2O)c2ccccc21
Second: NC(=O)CCn1cc(CNCCCc2ccncc2)c2ccccc21
The INHIBITION of the first is higher: 57.34% for the first, 3.49% for the second.

Compared with NC(=O)CCn1cc(CNCc2csc(N)n2)c2ccccc21, NC(=O)CCn1cc(CNCCCc2csc(N)n2)c2ccccc21 is lower in INHIBITION: 72.49% for the first, 37.15% for the second.

Compared with CC(C)n1cnnc1CCNCc1cn(CCC(N)=O)c2ccccc12, CC(NCc1cn(CCC(N)=O)c2ccccc12)c1nncn1C (configuration not stated) is lower in INHIBITION: -9.3% for the first, -81.84% for the second.

Compared with CCCN1CCN(Cc2cn(CCC(N)=O)c3ccccc23)CC1, Cc1n[nH]c(C)c1CCCNCc1cn(CCC(N)=O)c2ccccc12 is higher in INHIBITION: 38.62% for the first, 42.2% for the second.

Compared with CCc1nccn1-c1cncc(C2CCN(C(=O)COC)CC2)n1, O=C(COCC1CC1)N1CCCC(n2ccnc2)C1 (configuration not stated) is higher in INHIBITION: 41.98% for the first, 67.53% for the second.

First: O=C(c1cccc(S(=O)(=O)NCCCn2cccn2)c1)N1CCOCC1
Second: O=C(COCCOc1ccccc1)N1CCCC(n2ccnc2)C1 (configuration not stated)
The INHIBITION of the first is higher: 30.8% for the first, 29.12% for the second.

First: COC(=O)[C@H](C)NC(=O)Cc1c(C)nc2c(c1C)c(=O)[nH]n2C
Second: Cc1cc(C)n2c(CCCNS(=O)(=O)c3ccc(F)cc3)nnc2n1
The INHIBITION of the first is lower: -7.03% for the first, 6.62% for the second.

Going from COCCNc1nc2c(c(NCCc3cccs3)n1)CCNCC2 to COCCNc1nc2c(c(NCC3CCOC3)n1)CCNCC2 (configuration not stated), the INHIBITION rises from -15.37% to 58.53%.

First: COCC(c1cccc(C(F)(F)F)c1)N(C)C(=O)c1cc(C)no1 (configuration not stated)
Second: COCC(c1cccc(C(F)(F)F)c1)N(C)C(=O)c1cc(C)n[nH]1 (configuration not stated)
The INHIBITION of the first is lower: -23.4% for the first, 51.21% for the second.

Compared with COCC(c1cccc(C(F)(F)F)c1)N(C)C(=O)c1ccncc1 (configuration not stated), O=C(NC1CCCN(c2ccc(OC(F)F)cc2)C1)c1c[nH]nn1 (configuration not stated) is lower in INHIBITION: 14.82% for the first, 5.48% for the second.

First: CCn1cc(CNC(=O)c2nn(CC)cc2Br)cn1
Second: O=C(NC1CCN(c2ccccc2Br)C1)c1c[nH]nn1 (configuration not stated)
The INHIBITION of the first is lower: -26.13% for the first, 53.81% for the second.

First: O=C(NC1CCCN(c2ccccc2Cl)C1)c1c[nH]nn1 (configuration not stated)
Second: O=C(NC1CCN(c2ccccc2OC(F)F)C1)c1c[nH]nn1 (configuration not stated)
The INHIBITION of the first is higher: 55.18% for the first, 31.3% for the second.

Compared with O=C(NC1CCCN(c2ccccc2Cl)C1)c1nc(=O)[nH][nH]1 (configuration not stated), CC(=O)Nc1nc(C(=O)N2CCCC(n3ccnc3)C2)cs1 (configuration not stated) is higher in INHIBITION: 8.05% for the first, 18.46% for the second.

Compared with CCCN(CCC)C1(Cc2cc(-c3cccc(O)c3)on2)COC1, Oc1cccc(-c2cc(CC3(N(CC4CC4)CC4CC4)COC3)no2)c1 is lower in INHIBITION: 50.72% for the first, -4.2% for the second.

Compared with NC1(C(=O)NCCC2CN(Cc3ccco3)CCO2)CCCC1 (configuration not stated), O=C(COCC1CC1)N1CCCC(n2cccn2)C1 (configuration not stated) is lower in INHIBITION: 18.98% for the first, -5.7% for the second.

Going from CC(C)(C)c1noc(CCCC(=O)N2CCNC(=O)C2)n1 to CC(=O)Nc1nc(C(=O)N2CCCC(n3cncn3)C2)cs1 (configuration not stated), the INHIBITION rises from -31.79% to 72.31%.

Going from COCCOC(=O)N1C[C@@H]2CC[C@H]1CN(C1Cc3ccccc3C1)C2 to COCCC(=O)N1C[C@@H]2CC[C@H]1CN(C1Cc3ccccc3C1)C2, the INHIBITION rises from -31.79% to 28.97%.

Going from COCCOCC(=O)N1C[C@@H]2CC[C@H]1CN(C1Cc3ccccc3C1)C2 to O=C(COCC1CC1)N1CCCC(n2cncn2)C1 (configuration not stated), the INHIBITION rises from 61.82% to 62.46%.

Going from O=C(COC1CCCCC1)N1CCCC(n2ccnc2)C1 (configuration not stated) to Cc1nc(C(=O)N2CCCC(n3cncn3)C2)cs1 (configuration not stated), the INHIBITION falls from -0.13% to -81.94%.
